The source of these data is PubChem BioAssay (Tox21).

Several values for one entry are separate records, joined by “and”; a condition that tells them apart may be missing. Equal values may be shown once. Activity calls are given as the source filed them. Entries that show only a call come without a potency. Calls come from the whole dose curve.
Potency is the fitted concentration of half-maximal effect.

Sequence of Estrogen receptor (Homo sapiens) (P03372 whole entry, looked up): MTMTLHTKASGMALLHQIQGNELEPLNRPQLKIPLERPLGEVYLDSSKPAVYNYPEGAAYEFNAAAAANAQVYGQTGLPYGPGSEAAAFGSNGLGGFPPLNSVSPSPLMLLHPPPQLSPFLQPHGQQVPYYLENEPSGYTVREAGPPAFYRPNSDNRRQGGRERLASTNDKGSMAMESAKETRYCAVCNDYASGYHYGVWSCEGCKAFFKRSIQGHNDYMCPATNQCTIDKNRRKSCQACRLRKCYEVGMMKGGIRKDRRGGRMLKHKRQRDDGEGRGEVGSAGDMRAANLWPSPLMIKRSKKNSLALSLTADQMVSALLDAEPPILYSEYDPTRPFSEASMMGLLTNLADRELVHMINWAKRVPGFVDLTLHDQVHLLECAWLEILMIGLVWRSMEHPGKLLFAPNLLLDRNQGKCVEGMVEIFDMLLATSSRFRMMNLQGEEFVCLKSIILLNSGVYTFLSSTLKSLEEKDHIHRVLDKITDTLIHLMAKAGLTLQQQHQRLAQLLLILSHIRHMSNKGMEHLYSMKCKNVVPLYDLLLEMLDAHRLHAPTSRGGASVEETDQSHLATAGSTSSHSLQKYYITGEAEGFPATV

The target of this assay is Estrogen receptor (Homo sapiens) (UniProt P03372). The experiment in a line: qHTS assay to identify small molecule agonists of the estrogen receptor alpha (ER-alpha) signaling pathway in the presence of an antagonist (AID 1259383). Note: nearly all actives have a fitted effect of over 15% in size. The conditions noted are these: VM7Luc4E2 cells, ERE-luciferase, +ICI-182,780, 22 h; series mostly up to 92.4 µM. The method in brief:
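VM7Luc4E2, endog. ER-alpha + 4×ERE-luc; charcoal-stripped FBS, phenol red-free, 5 d; 24hr plating; +10.0nM ICI-182,780 (final); cpds 15 conc, 22hr, 37C/5% CO2; ONE-Glo luminescence.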
Background: Quantitative high-throughput screening tests each substance at several concentrations.
In the case of `CO/N=C(/C1=NOCCO1)c1ccccc1Oc1ncnc(Oc2ccccc2Cl)c1F`, the Potency entry was “inactive”.

As for `Clc1ccc(C(c2ccc(Cl)cc2)C(Cl)Cl)cc1`, the Potency result is “inactive”.

As for `COP(=S)(OC)Oc1ccc([N+](=O)[O-])c(C)c1`, the Potency result was “inactive”.

In the case of `CC#C[C@]1(O)CC[C@H]2[C@@H]3C[C@H](C)C4=CC(=O)CC[C@]4(C)[C@H]3CC[C@@]21C`, the Potency result is “inactive”.

`CCOC(=O)CCN(SN(C)C(=O)Oc1cccc2c1OC(C)(C)C2)C(C)C`: the Potency result is “inactive”.

Consider `CN1C2CCC(C)(C)C1CC(OC(=O)C(O)(c1cccs1)c1cccs1)C2` (stereo not given), for which the Potency entry was “inactive”.

As to `N#Cc1c[nH]cc1-c1cccc2c1OC(F)(F)O2`, the Potency result was “inactive”.

With `CCCCN(CCCC)C(=S)[S-].CCCCN(CCCC)C(=S)[S-].[Ni+2]`, the Potency entry is “inactive”.

`O.O.O.O=C([O-])[C@H]([O-])[C@@H]([O-])C(=O)[O-].O=C([O-])[C@H]([O-])[C@@H]([O-])C(=O)[O-].[K+].[K+].[Sb+3].[Sb+3]`: the Potency entry was “inactive”.

For `Oc1ccc(Cl)c(Cl)c1`, the Potency entry is “inactive”.

`NC1CCC(CC2CCC(N)CC2)CC1` (stereo not given): the Potency entry was “inactive”.

For `O=c1c2ccccc2c(=O)c2c1cc(Cl)c1[nH]c3c([nH]c12)c(Cl)cc1c(=O)c2ccccc2c(=O)c13`, the Potency result was “inactive”.

As to `c1cc[n+]2c(c1)-c1cccc[n+]1CC2`, the Potency result was “inactive”.

For the compound `CCOP(=O)(OCC)Oc1nc(Cl)c(Cl)cc1Cl`, the Potency entry is “inactive”.

Regarding `CCN(CC)C(=S)S`, the Potency result was “inactive”.

Take `ClC1=C(Cl)[C@]2(Cl)[C@H]3[C@H]([C@@H]4C=C[C@H]3C4)[C@@]1(Cl)C2(Cl)Cl`: the Potency entry was “inactive”.

Consider `CC(C)[C@@H](Nc1ccc(C(F)(F)F)cc1Cl)C(=O)OC(C#N)c1cccc(Oc2ccccc2)c1` (stereo not given in full), for which the Potency entry was “inactive”.

As to `Cc1ccccc1OP(=O)(Oc1ccccc1C)Oc1ccccc1C`, the Potency result is “inactive”.

Take `CCCCC(CC)COC(=O)c1ccccc1C(=O)OCC(CC)CCCC` (stereo not given): the Potency was 27.3 µM (active).

For the compound `CSC(C)(C)/C=N/O`, the Potency result is “inactive”.

Take `Fc1ccc(C(OCCN2CCN(CCCc3ccccc3)CC2)c2ccc(F)cc2)cc1`: the Potency entry is “inactive”.

In the case of `Oc1cc(Cl)cc(Cl)c1`, the Potency result is “inactive”.

Take `c1ccc(N=NNc2ccccc2)cc1`: the Potency result is “inactive”.

`Cc1cccc(Cc2cnc[nH]2)c1C`: the Potency entry was “inactive”.

With `C[C@]12C/C(=C/O)C(=O)C[C@@H]1CC[C@@H]1[C@@H]2CC[C@@]2(C)[C@H]1CC[C@]2(C)O`, the Potency was 8.71 µM (active) and 21.1 µM (active).
